Inconclusive results are not listed. A number with no mark means an inactive call. The call rests on the fitted dose curve; in most records, active means well fitted inhibition curve with a large enough effect in the signal ratio in the repeat runs (not every such curve was filed as active); inconclusive means weak or mixed curves, or effect the other way; inactive means no such curve, though single readings can be large or run the other way; the % refers to the signal ratio.
molecular target: Peroxisome proliferator-activated receptor delta (Homo sapiens) (UniProt Q03181); experiment: qHTS assay to identify small molecule antagonists of the peroxisome proliferator-activated receptor delta (PPARd) signaling pathway (AID 743215); conditions: HEK293H PPARd-UAS-bla, beta-lactamase FRET ratio, antagonist, 17 h; series mostly up to 62 µM; ratio activity, negative = inhibition: at the top concentration;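 further: cells stimulated with agonist L165041 at 300 nM final during compound exposure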
Text: U.S. Tox21 Program National Center for Advancing Translational Sciences [NCATS] NIH Chemical Genomics Center [NCGC] U.S. Environmental Protection Agency [EPA] National Institutes of Environmental Health Sciences [NIEHS] National Toxicology Program [NTP] U.S. Food and Drug Administration [FDA] Tox21 Assay Overview: The peroxisome proliferator-activated receptors (PPARs) are lipid-activated transcription factors of the nuclear receptor superfamily with three distinct subtypes namely PPAR alpha, PPAR delta (PPARd) and PPAR gamma. All these subtypes heterodimerizes with Retinoid X receptor (RXR) and have different physiological functions. […] To identify the compounds that inhibit PPAR-delta signaling, GeneBLAzer PPAR delta UAS-bla HEK293H cell line (Invitrogen, Carlsbad, CA, USA) containing a beta-lactamase reporter gene under the control of an Upstream Activator Sequence (UAS) was used to screen the Tox21 compound library.
Tox21 Assay Protocol Summary: PPARd-bla cells were dispensed at 3000 cells/5uL/well in 1536-well black wall/clear bottom plates using a Multidrop Combi (Thermo Fisher Scientific, Waltham, MA) dispenser. After the assay plates were incubated at 37 C and 5% CO2 for 5 h, 23 nL of compounds dissolved in DMSO, positive controls or DMSO only was transferred to the assay plate by a Pintool station (Kalypsys, San Diego, CA), followed by addition of 1ul L165041 (300 nM, final concentration in the wells). The assay plates were incubated at 37 C for 17 h, and then 1 uL of LiveBLAzerTM B/G FRET substrate was added using a Bioraptr Flying Reagent Dispenser (FRD) workstation (Beckman Coulter, Indianapolis, IN, USA). The assay plates were incubated at room temperature for 2 h and fluorescence intensity was measured by an Envision plate reader (PerkinElmer, Shelton, CT).
On the % scale 0 is the no-effect control and ±100 the full control effect.

Chain of Peroxisome proliferator-activated receptor delta (Homo sapiens) (Q03181 whole entry, looked up): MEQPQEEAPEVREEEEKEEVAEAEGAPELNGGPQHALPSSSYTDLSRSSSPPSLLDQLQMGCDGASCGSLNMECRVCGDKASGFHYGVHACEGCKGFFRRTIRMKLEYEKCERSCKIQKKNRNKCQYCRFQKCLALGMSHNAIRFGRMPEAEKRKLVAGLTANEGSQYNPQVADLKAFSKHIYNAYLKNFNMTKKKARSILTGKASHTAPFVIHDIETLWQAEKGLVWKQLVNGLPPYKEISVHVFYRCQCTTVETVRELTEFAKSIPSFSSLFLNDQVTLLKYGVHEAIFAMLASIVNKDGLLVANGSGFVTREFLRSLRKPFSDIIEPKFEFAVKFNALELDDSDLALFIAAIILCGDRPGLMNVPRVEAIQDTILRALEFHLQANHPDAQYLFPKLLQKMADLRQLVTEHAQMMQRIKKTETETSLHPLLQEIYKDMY

Going from COc1ccc(C(=O)N2CCCC2=O)cc1 to O=C(Oc1ccc(Br)cc1)N1CCN2CCC1CC2, the “ratio activity, negative = inhibition” value falls from -0.0429% to -26.9%.

Compared with OC(Cn1cncn1)(c1ccc(F)cc1)c1ccccc1F (stereo not given), CC(C)(C)C(=O)C(Oc1ccc(Cl)cc1)n1cncn1 (stereo not given) is higher in “ratio activity, negative = inhibition” value: -8.45% for the first, 7.49% for the second.

Going from C1CCC(C2CCCCC2)CC1 to CC1CCC(=O)O1 (stereo not given), the “ratio activity, negative = inhibition” value rises from -3.12% to 0.728%.

Going from N#Cc1c(Cl)cccc1Cl to Cc1cccc(C#N)c1, the “ratio activity, negative = inhibition” value rises from -5.47% to 0.0641%.

Compared with CC1(C)COP(Oc2ccccc2)OC1, CC1(C)CON(Cc2ccccc2Cl)C1=O is lower in “ratio activity, negative = inhibition” value: 1.25% for the first, -26% for the second.

Compared with CNC(=O)N(C)c1nc2ccccc2s1, CC(C(=O)c1ccccc1)N(C)C (stereo not given) is higher in “ratio activity, negative = inhibition” value: -0.542% for the first, 4.06% for the second.

Compared with CCOC(=O)C1(c2ccccc2)CCN(CCc2ccc(N)cc2)CC1, ClCCCN1CCN(c2cccc(Cl)c2)CC1 is higher in “ratio activity, negative = inhibition” value: -7.9% for the first, 2.74% for the second.

Compared with CNC(=O)Oc1ccc(N(C)C)c(C)c1, CC(=O)Nc1cc([As](=O)(O)O)ccc1O is higher in “ratio activity, negative = inhibition” value: -2.63% for the first, 1.91% for the second.

First: Cc1ccccc1CO[C@@H]1C[C@@]2(C(C)C)CC[C@]1(C)O2
Second: COP(N)(=S)Oc1ccccc1C(=O)OC(C)C (stereo not given)
The “ratio activity, negative = inhibition” value of the first is lower: -2.17% for the first, 4.79% for the second.

First: CCN(CC)c1nc(C)cc(OP(=S)(OC)OC)n1
Second: COc1cc(OC)nc(NC(=O)NS(=O)(=O)c2ncccc2C(=O)N(C)C)n1
The “ratio activity, negative = inhibition” value of the first is lower: -10.3% for the first, -0.869% for the second.

Going from O=C1CN=C(c2ccccc2)c2cc([N+](=O)[O-])ccc2N1 to O=c1oc2ccccc2c(O)c1C1CCCc2ccccc21 (stereo not given), the “ratio activity, negative = inhibition” value falls from 2.54% to -13.8%.

Compared with N#CC(Cl)(Cl)Cl, CC(Cl)(Cl)[N+](=O)[O-] is higher in “ratio activity, negative = inhibition” value: 3.07% for the first, 3.79% for the second.

Compared with CC(C)[N+](=O)[O-], CC(C=O)Cc1ccc2c(c1)OCO2 (stereo not given) is higher in “ratio activity, negative = inhibition” value: 12.5% for the first, 17% for the second.

First: CCOP(=S)(OCC)SCSc1ccc(Cl)cc1
Second: CCOC(=O)NC(=S)Nc1ccccc1NC(=S)NC(=O)OCC
The “ratio activity, negative = inhibition” value of the first is higher: -1.39% for the first, -5.75% for the second.

Compared with CC(COc1ccc(Oc2ccccc2)cc1)Oc1ccccn1 (stereo not given), c1coc(-c2nc3ccccc3[nH]2)c1 is higher in “ratio activity, negative = inhibition” value: -4.64% for the first, 3.02% for the second.

Compared with N#CC(O)c1ccccc1 (stereo not given), NC1=NC(=O)C(c2ccccc2)O1 (stereo not given) is higher in “ratio activity, negative = inhibition” value: 3.16% for the first, 10.6% for the second.

Going from O=C1OC(=O)C2C1C1(Cl)C(Cl)=C(Cl)C2(Cl)C1(Cl)Cl (stereo not given) to CCC1(c2ccccc2)C(=O)NC(=O)NC1=O, the “ratio activity, negative = inhibition” value rises from -5.71% [at 80.4 µM] to 6.97% [at 80.4 µM].

First: CC(C)CC#N
Second: CC(CC(C#N)(c1ccccc1)c1ccccc1)N(C)C (stereo not given)
The “ratio activity, negative = inhibition” value of the first is lower: -20.1% [at 80.4 µM] for the first, -0.635% [at 80.4 µM] for the second.

First: O=[N+]([O-])c1cccc2c([N+](=O)[O-])cccc12
Second: CCC(C)(C)c1cc(-n2nc3ccccc3n2)c(O)c(C(C)(C)CC)c1
The “ratio activity, negative = inhibition” value of the first is higher: 1.98% [at 80.4 µM] for the first, -0.0806% [at 80.4 µM] for the second.

With COc1cc(C[C@@H](C)N)c(OC)cc1C the “ratio activity, negative = inhibition” value was 3.56% [at 80.4 µM].

For CCN(CC)C(=O)[C@@H]1C=C2c3cccc4[nH]cc(c34)C[C@H]2N(C)C1, the “ratio activity, negative = inhibition” value was 8.63% [at 226 µM].
